TTR transcr act – TTR transcription activators in neuroblastoma reporter cells, primary screen, cell-based, luminescence, SH-SY5Y, TTR promoter Gaussia luciferase. 100% = recombinant luciferase protein wells. 92,000 tested, 1.3% active. activation, % at 16.7 µM;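 active = activation above the mean of all tested compounds plus 3 SD, cut at about 9.5% in these data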;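 also: cells exposed to compounds for one day before reading; 0% = median of all test compound wells on the plate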
TTR inh HuH7 – TTR promoter reporter inhibitors in hepatoma cells, counter-screen for TTR transcription activator project, cell-based, luminescence, HuH7 hepatoma. HuH7 TTR promoter-Gaussia luciferase reporter. AID 1117279, 2014. 1,100 tested, 4% active. shares compounds with TTR transcr act. inhibition, % at 16.7 µM;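 active = average inhibition above the solvent-only control wells' mean plus 3 SD, cut at about 15% in these data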;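 also: 0% = cells with DMSO only and 100% = cells with inhibitor control FD; inhibitors lower well luminescence so higher value means more inhibition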
TTR up confirm – TTR transcription activators, retest, confirmation, cell-based, luminescence, SH-SY5Y, triplicate | shares compounds with TTR transcr act | SHSY5Y TTR promoter Gaussia luciferase; 100% = purified Lucia enzyme wells, no cells | activation, % at 16.7 µM | 1,100 tested, under 10 active | AID 1117280, 2014;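 active = mean activation above a set limit taken from the earlier primary screen, cut at about 11% in these data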;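 also: 0% = DMSO-treated cells and 100% = recombinant Lucia luciferase without cells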
Active calls of the source: *. Shown is part of a subset that was picked to be rich in hits.

SMILES | TTR transcr act | others
C=C1[C@@H](C)C2[C@H](Cc3ccccc3)NC(=O)[C@]23[C@H](OC(C)=O)/C=C/[C@@](C)(O)C(=O)[C@@H](C)C/C=C/[C@H]3[C@@H]1O (some centres undefined) | 1.8
O=C(NC(CCC(O)CO)P(=O)(Oc1ccccc1)Oc1ccccc1)OCc1ccccc1 (centres undefined) | -1.4
CCOC1=C(N2CC2)C(=O)C(OCC)=C(N2CC2)C1=O | -0.8
CCOC(=O)C1=C(N)Oc2c(c(=O)oc3ccccc23)C12C(=O)N(C)c1ccccc12 (centres undefined) | 1.6
CCn1c(C)cc(/C=C2\C(=O)NC(=O)N(c3ccccc3C)C2=O)c1C | 1.1
O=C(Nc1ccc(Cl)c(Cl)c1)c1ccco1 | -2.2
O=C(NCCN1CCC2(CC1)C(=O)NCN2c1cccc(F)c1)c1ccc2ccccc2c1 | -4.6
CC(NC(=O)OC1CC2CCC1(C)C2(C)C)P(=O)(Oc1ccccc1)Oc1ccccc1 (centres undefined) | 4.9
C1CN(P2(N3CC3)=NP(N3CC3)(N3CC3)=NP(N3CC3)(N3CC3)=N2)CCO1 (centres undefined) | 0.7
Cc1ncoc1C(=O)NCC1=C(c2ccc3ccccc3c2)C[C@@H]2CC[C@H]1N2Cc1ccco1 | -0.1
COc1cc2c(c3oc4cccc(O)c4c(=O)c13)[C@@H]1C=CO[C@@H]1O2 | 1.6
COC(=O)C1CC(OC(C)=O)C(=O)[C@H]2C1(C)CC[C@H]1C(=O)OC(c3ccoc3)CC12C (some centres undefined) | -1.1
CCCC1(CC(C)CC)C(=O)NC(=O)NC1=O (centres undefined) | 5.2
O=C(NC12CC3CC(CC(C3)C1)C2)OC1CN2CCC1CC2 (centres undefined) | 12.8* | TTR inh HuH7=-14.7;TTR up confirm=0.2
CC(C)OC(=O)C1C(c2ccc(I)cc2)CC2CCC1N2C (centres undefined) | -0.9
COC1CC=C2CCN3CCC4=C(CC(=O)OC4)C23C1 (centres undefined) | 0.5
O=C(N/N=C/c1c(O)n(-c2ccccc2)c(=O)[nH]c1=O)c1ccncc1 | 12.8* | TTR inh HuH7=-0.3;TTR up confirm=0.5
CN1C(=O)C(Cc2ccccc2)C(=O)N(C)C1=O | 0.3
CCCC(=O)NC1=C(N2CC2)C(=O)C(NC(=O)CCC)=C(N2CC2)C1=O | 10.8* | TTR inh HuH7=53.1*;TTR up confirm=-2.7
COc1ccc(Cn2c(N)c(C(=O)NCc3ccco3)c3nc4ccccc4nc32)cc1OC | 2.8
CN1C(=O)C(C2CCCCC2)C(=O)N(C)C1=O | 0.1
C[N+]1=C(N)NC2=C3CCCCC3ONC2C1 (centres undefined) | -1.3
CCOC(=O)N1CCC(NC(=O)CCc2nc(C3=CCN(C)CC3)no2)CC1 | 10.4* | TTR inh HuH7=2.0;TTR up confirm=0.0
COCCOC(=O)C1=C(N)OC(C)=C(C(=O)OC)C12C(=O)Nc1ccccc12 (centres undefined) | 0.9
CCCCn1c(O)c(C(=O)/C=C/c2ccc3c(c2)OCO3)c(=O)[nH]c1=O | 21.1* | TTR inh HuH7=15.2*;TTR up confirm=0.9
SMILES | TTR transcr act | others
COC(=O)C1=C(c2ccc(OC(F)(F)F)cc2)C[C@@H]2CC[C@H]1N2C(=O)NCc1ccco1 | 4.0
C=C(C=O)CC1CC(O)[C@]2(C)OC3CC4OC5C[C@]6(C)O[C@]7(C)CCC8OC9C[C@]%10(C)OC%11C(C)=CC(=O)OC%11CC%10OC9C[C@@H](C)C8OC7CC6O[C@]5(C)C/C=C\C4OC3CC2O1 (some centres undefined) | -5.3
C[C@H](NC(=O)OCc1ccccc1)C(=O)NC(Cc1ccccc1)P(=O)(Oc1ccccc1)Oc1ccccc1 (some centres undefined) | 1.1
CC(NC(=O)OCc1ccccc1)P(=O)(Oc1ccccc1)Oc1ccccc1 (centres undefined) | 9.4
Cc1ccc(-n2c(C)cc(/C=C3/C(=O)NC(=O)N(C)C3=O)c2C)cc1 | 1.2
C=CCn1c(O)c(C(CC)=NCc2ccc3c(c2)OCO3)c(=O)[nH]c1=O | -0.8
O=C(/C=C/c1ccc2c(c1)OCO2)c1c(O)n(CCC2=CCCCC2)c(=O)[nH]c1=O | 1.2
O=C(NC1CCCCC1)N1Cc2ccccc2-n2nncc2C1 | -0.2
CCCC(=O)Nc1ccc(N2CCN(CC)CC2)c(Cl)c1 | -0.5
Cc1cccc(-n2c(O)c(/C=N/NC(=O)c3ccncc3)c(=O)[nH]c2=O)c1 | 1.7
COc1ccc(N2C(=O)/C(=C/c3cc(C)n(-c4ccc(C)cn4)c3C)C(=O)NC2=S)c(OC)c1 | 10.7* | TTR inh HuH7=-0.7;TTR up confirm=-0.6
COc1ccc(C(=O)Nc2cccc(S(=O)(=O)NCc3ccco3)c2)cc1 | 10.7* | TTR inh HuH7=-3.2;TTR up confirm=-0.8
C=CCOC(=O)C1=C(C)OC(N)=C(C#N)C12C(=O)N(CN1CCOCC1)c1ccccc12 (centres undefined) | 11.5* | TTR inh HuH7=-10.8;TTR up confirm=1.4
Cc1ccc(-n2c(O)c(/C=N/NC(=O)c3ccncc3)c(=O)[nH]c2=O)cc1 | -1.9
CN1C(=O)C(Cc2ccsc2)C(=O)N(C)C1=O | 12.3* | TTR inh HuH7=-8.0;TTR up confirm=-0.2
COP(=O)(OC)C(C)NC(=O)OCc1ccccc1 (centres undefined) | 6.1
CC[C@]12CCN(CC3(O)CC3)C(Cc3ccc(O)cc31)C2(C)C | 4.4
CN1C2CCC1C(C(=O)Oc1ccccc1)C(c1ccc(Cl)cc1)C2 (centres undefined) | 1.2
CC(C)CCP(=O)(O)O | -0.9
CC(NC(=O)OCc1ccccc1)[P+](=O)O (centres undefined) | 0.3

Screening results: PubChem BioAssay, The Scripps Research Institute Molecular Screening Center
